Experimental data: article PMC5540273 (PLoS ONE, 2017)

These compounds were tested on KIT-autoinhibited. Settings: concentration: 1 μM, replicates: in singlicate; n = 1.
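Also: KINOMEscan kinase panel screen.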

CSc1ccc(-c2cc3ncnc(SCC(=O)O)c3s2)cc1 and COc1ccc(COc2cc(-n3cnc4ccccc43)sc2C(N)=O)cc1 [GSK1024304] are the same in “%Inh” value: 0% for the first, 0% for the second.

First: COc1ccc(Nc2nccc(N3CCC(NC(=O)Nc4cc(C)ccc4C)C3)n2)cc1 (centres unmarked) [GSK1379741]
Second: CC(C)Oc1ccc2c(-c3ccnc(Nc4ccc(N5CCN(C)CC5)cc4)n3)cnn2n1 [GW696155]
The “%Inh” value of the first is lower: 0% for the first, 43% for the second.

Nc1nc(-c2ccc3c(N)n[nH]c3c2)cc(N2CCCC2)n1 [GSK2227430] and O=C1NC(=O)C(N2CCc3ccccc32)=C1c1cccc(Cl)c1 [SB-408010] are the same in “%Inh” value: 0% for the first, 0% for the second.

Going from c1ccc(-c2n[nH]cc2-c2ccnc3ccccc23)nc1 [GW271431] to Cc1cccc(-c2nc(Nc3ccc4ncsc4c3)c3ccccc3n2)n1 [GW867588], the “%Inh” value rises from 11% to 12%.

Compared with COc1ccc(Nc2ncc(C#N)c(Nc3ccccc3C(N)=O)n2)cc1N1CCN(C)CC1.Cl [GSK1558669], Cc1ccc(NC(=O)c2ccnc(N3CCN(C)CC3)c2)cc1-c1ccc(C(=O)NCC2CC2)cc1 [GW775604] is lower in “%Inh” value: 96.1% for the first, 0% for the second.

Compared with Cc1nnc(-c2ccc3occ(-c4ccc(C(C)O)cc4)c3c2)o1 (centres unmarked), NS(=O)(=O)c1cccc(-c2ccc3nccc(-c4cccc(S(N)(=O)=O)c4)c3c2)c1 [GW867253] is higher in “%Inh” value: 0% for the first, 25% for the second.

CC(C)(CN)c1nc(-c2ccc(Cl)c(O)c2)c(-c2ccncc2)[nH]1.O=C(O)C(F)(F)F [SB-477794] and CCc1nc(-c2cccc(C)c2)c(-c2ccnc(NCc3ccccc3)c2)s1 are the same in “%Inh” value: 0% for the first, 0% for the second.
